High-throughput results deposited in PubChem BioAssay by National Center for Advancing Translational Sciences (NCATS).
Mito fusion yeast = mitochondrial division inhibition or fusion activation. S. cerevisiae fusion-defective mutant growth rescue, CellTiterGlo 48 h. Potency, µM (top dose mostly 46.1 µM), without a hit: at the highest dose growth rescue (activation), hits mostly activators. actives 0.23% (n = 320,000). AID 485298; also: % of control where 0% means no effect; nearly all actives have a fitted effect of over 45% in size
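Temperature-sensitive fusion-defective S. cerevisiae (e.g. fzo1-1, mgm1-5) were grown with compound in YPEG medium (3% ethanol, 3% glycerol) for 48 hours at 37C. Growth rescue was measured as viability by CellTiterGlo luminescence after 10 minutes at ambient.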
BCR signal inh = blocks chronic active B-cell receptor signaling. Potency, µM (highest dose often 46.1 µM), for the others: top-dose activity change, negative = inhibition, usual class: inhibitors. ABC-DLBCL IkBa-CBG/CBR reporter, luminescence ratio, 4 h. actives 0.05% (n = 340,000); active = well fitted inhibition curve with a large enough effect in the signal ratio, with a control signal flat, not every such curve was filed as active; inconclusive = small, poorly fitted or top-dose-only effect, or effect the other way, or a change in a side signal; the % refers to the signal ratio;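 also: plate controls were basal doxycycline-induced cells for no effect and cells given 10 µM MG132 for full effect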
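Doxycycline induced both beetle luciferases in TMD8 lymphoma cells; IKK-driven degradation limits the IkappaBalpha-fused green signal, while red luminescence normalises for cell number and nonspecific effects. Compounds tested up to 46 uM, 4 hrs.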
RORg inh = blocks mouse ROR gamma transcriptional activity. actives 5.4% (n = 310,000). Drosophila S2 Gal4-RORgamma UAS-luciferase reporter, 20 h. Potency, µM (titrated, usually from 53.6 µM), for inactives: top-dose activity change, negative = inhibition, hits mostly inhibitors; also: % is scaled to controls: 0 for no effect and ±100 for the full control effect; nearly all actives have a fitted effect of over 60% in size
Target sequence (P51450 whole entry, looked up, the tested form may be a part): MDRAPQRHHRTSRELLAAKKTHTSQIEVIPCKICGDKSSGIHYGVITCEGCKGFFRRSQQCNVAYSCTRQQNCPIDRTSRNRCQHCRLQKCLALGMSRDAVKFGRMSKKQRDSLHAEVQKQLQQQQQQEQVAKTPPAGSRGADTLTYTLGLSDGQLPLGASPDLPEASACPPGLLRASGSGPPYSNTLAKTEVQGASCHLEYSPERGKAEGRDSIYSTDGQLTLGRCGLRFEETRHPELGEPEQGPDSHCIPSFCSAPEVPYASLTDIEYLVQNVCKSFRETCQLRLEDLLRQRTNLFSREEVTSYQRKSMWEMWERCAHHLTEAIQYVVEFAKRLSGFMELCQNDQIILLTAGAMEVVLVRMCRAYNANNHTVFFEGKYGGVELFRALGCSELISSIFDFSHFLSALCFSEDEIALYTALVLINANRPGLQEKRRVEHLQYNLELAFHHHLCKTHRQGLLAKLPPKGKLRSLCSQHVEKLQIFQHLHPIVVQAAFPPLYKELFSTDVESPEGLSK
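Using a luciferase readout, inhibitors were identified by reduced reporter activity in Drosophila cells coexpressing a copper-inducible Gal4–ROR gamma fusion and UAS-driven Photinus luciferase, incubated 20 hr after 700 uM copper sulfate.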
uPA surface inh = blocks generation of uPA at the cell surface. AID 540303. actives 0.31% (n = 330,000). cell surface uPA generation assay, qHTS. Potency, µM (titrated, usually from 38.3 µM), for the others: top-dose activity change, negative = inhibition, hits mostly inhibitors; active = well fitted inhibition curve with a large enough effect; inconclusive = small, poorly fitted or top-dose-only effect; inactive = no such curve, though single readings can be large or run the other way; tested in mouse RAW 264.7 cells; also: % is scaled to controls: 0 for no effect and ±100 for the full control effect; nearly all actives have a fitted effect of over 55% in size
Gal4-VP16 FLuc = inhibits Gal4-VP16 luciferase reporter, ROR gamma counter-screen; Drosophila S2 Gal4-VP16 UAS-luciferase, luminescence, 20 h; Potency, µM (titrated, usually from 53.6 µM), without a hit: top-dose activity, negative = inhibition, actives largely listed as inhibitors; actives 3.5% (n = 310,000);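 also: Gal4-VP16 expression switched on by copper sulfate through the metallothionein promoter; % is scaled to controls: 0 for no effect and ±100 for the full control effect; nearly all actives have a fitted effect of over 50% in size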
a7 integrin act = integrin-mediated muscular dystrophy alleviation activation; alpha7betagal myoblasts, beta-gal FDG fluorescence, 48 h; Potency, µM (series often up to 38.3 µM), for the others: at the top dose activation, actives largely listed as activators; actives 0.064% (n = 350,000); AID 624291;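 also: 100% = response of the positive control SU9516; nearly all actives have a fitted effect of over 60% in size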
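Alpha7betagal+/- myoblasts (passage 13) were plated 16-24 hr, then exposed to compounds (1:260 dilution of DMSO stock) for 48 hours at 37C. After MPER lysis, β-galactosidase reporter activity was read as FDG fluorescence (ex 480/em 540) after 30 minutes.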
Starred values were filed as active, the others as inactive; ? = inconclusive; nt = no result shown; [ ] = another dose, or the depositor's remark. Shown are actives, neighbours in structure and some others; about 5.5% of the full set was active somewhere. Unless noted, calls follow the shape of the dose curve; as a rule, active = well fitted curve in the direction sought with a large enough effect; inconclusive = small, poorly fitted or top-dose-only effect, or another doubt; inactive = no such curve, though single readings can be large; an effect the other way counts as inactive or inconclusive. Potency is read from the fitted curve at half-maximal effect.

SMILES	Mito fusion yeast	BCR signal inh	RORg inh	uPA surface inh	Gal4-VP16 FLuc	a7 integrin act
Cc1ccccc1CC1(CO)CCCN(C(=O)CCC(F)(F)F)C1 (centres undefined)	-0.3%	-0.6%	33.7%	-2.5%	-4.2%	12.8%
CN1C(=O)/C(=C/c2ccccc2OCc2cccc(F)c2)N(C)C1=S	4.4%	?	0.0%	1.9%	-5.1%	-36.7%
O=C(N/N=C/c1cc([N+](=O)[O-])ccc1O)C(O)(c1ccccc1)c1ccccc1	0.3%	?	0.891µM*	1.5%	0.891µM*	-6.2%
COc1ccc(OC)c(S(=O)(=O)NNC(=S)Nc2ccc3c(c2)OCO3)c1	-5.1%	?	10µM*	-3.6%	?	-8.7%
Cc1ccccc1CNC(=O)C1CCN(c2nnc(N3CCCC3=O)s2)CC1	-1.0%	4.6%	-12.9%	11.8%	-0.3%	6.3%
Cc1ccc(CNC(=S)NC2CCCCC2)cc1	-14.8%	-0.9%	3.98µM*	-6.1%	3.98µM*	?
COc1cccc(NC(=S)N2c3ccccc3CC2C)c1 (centres undefined)	-7.9%	11.0%	22.4µM*	-3.8%	?	-33.5%
N#C/C(=C(\O)Cc1ccccc1)c1nc2ccccc2[nH]1	-0.7%	5.4%	2.82µM*	-2.0%	?	3.9%
CN1CCN(C(c2ccc(C(F)(F)F)cc2)c2cc(Cl)c3cccnc3c2O)CC1 (centres undefined)	17.0%	?	0.398µM*	nt	0.891µM*	nt
O=C1C2C=CC=CC2=NC(=S)N1CCN1CCC(=C(c2ccc(F)cc2)c2ccc(F)cc2)CC1 (centres undefined)	5.8µM*	nt	nt	nt	nt	nt
CCc1nnc(NC(=O)CN2CCN(Cc3cccc(F)c3)CC2)s1	1.2%	?	10.5%	-2.0%	3.5%	6.7%
Cc1ccc(NC(=S)Nc2ccc(F)cc2)c(C)c1	1.5%	4.4%	11.2µM*	-2.5%	?	-20.4%
N#Cc1cnc(NOCc2ccc(Cl)cc2)nc1	24.0%	?	28.8%	0.6%	-10.7%	-9.3%
CC(C)C[C@H](NC(=O)[C@H](Cc1ccccc1)NC(=O)CNC(=O)CNC(=O)[C@@H](N)Cc1ccc(O)cc1)C(=O)N[C@@H](CCCN=C(N)N)C(=O)N[C@@H](CCCN=C(N)N)C(=O)N[C@@H](CCC(N)=O)C(=O)N[C@@H](Cc1ccccc1)C(=O)N[C@@H](CCCCN)C(=O)N[C@H](C(=O)N[C@H](C(=O)N[C@H](C(=O)O)[C@@H](C)O)C(C)C)C(C)C	nt	nt	9.6%	nt	2.1%	nt
CNC(=O)c1[nH]cnc1C(=O)Nc1ccc(C)cc1	3.4%	?	3.98µM*	?	4.47µM*	1.8%
Cc1ccccc1-n1ncc2c1CC(C)(C)CC2NC(=O)C1CCC1 (centres undefined)	0.9%	2.2%	9.4%	-2.3%	0.6%	-22.1%
O=C(Nc1cc(Br)ccc1O)C1CC(c2c(F)cccc2Cl)=NO1 (centres undefined)	-7.0%	?	4.6%	8.91µM*	-0.5%	-11.9%
CC(=O)Nc1ccc(SCC(c2ccccc2)N2CCN(C)CCC2=O)cc1 (centres undefined)	nt	nt	-18.5%	nt	2.2%	nt
Cc1cccc(C(=O)NC(=S)Nc2ccc(S(=O)(=O)N3CCCCC3)cc2)c1	-7.2%	-0.3%	14.1µM*	-7.6%	10µM*	-34.8%
COc1ccc2nc(NC(=O)c3ccccc3O)sc2c1	2.8%	?	7.08µM*	?	?	13.3%
CCOc1cc(/C=C/c2cc(C(=O)O)c3ccccc3n2)ccc1OC	-1.3%	-2.4%	12.6µM*	-7.8%	?	0.0%
Cc1ccc2ccc(C(Nc3ccccn3)c3ccccc3)c(O)c2n1 (centres undefined)	1.0%	?	5.01µM*	?	4.47µM*	-22.0%
COC(=O)[C@H](CCSC)NC(=O)c1ccc(NC[C@@H](N)CS)cc1-c1ccccc1	nt	nt	-30.2%	nt	-17.7%	nt
O=C(/C=C/c1ccco1)Oc1cccc2cccnc12	1.9%	?	1.41µM*	-8.9%	4.47µM*	-24.3%
CC1Cc2cc(S(=O)(=O)N3CCC(C(=O)N(C)Cc4ccco4)CC3)ccc2N1C(=O)C1CCC1 (centres undefined)	-6.7%	4.9%	28.9%	?	15.2%	?
SMILES	Mito fusion yeast	BCR signal inh	RORg inh	uPA surface inh	Gal4-VP16 FLuc	a7 integrin act
O=C(Oc1ccccc1)N1CCC2(CC1)CN(c1ccncc1)C2	nt	nt	-19.8%	nt	2.1%	nt
CCOC(=O)N/N=C/c1ccccc1OCc1ccc(Cl)cc1	11.1%	-0.9%	?	-8.1%	-5.3%	20.3%
O=C(NC1=NCCS1)c1ccccc1Cl	-0.2%	-6.1%	-1.0%	0.3%	2.4%	-4.8%
COc1ccc(-c2nnc3n2N=C(c2ccc(OC)c(OC)c2)CS3)c(OC)c1	nt	nt	32.7%	nt	-1.5%	nt
Cn1c2ccccc2c(=O)c2ccc(C#Cc3ccccn3)cc21	-3.1%	10.9%	11.2µM*	-0.1%	15.8µM*	8.2%
Cc1cc(C(=O)N2CCc3c([nH]c4ccccc34)C2c2cccc(Cl)c2)nn1C (centres undefined)	5.01µM*	?	9.4%	-0.7%	-15.0%	-28.3%
N#Cc1ccccc1COc1ccc(/C=C/C(=O)O)cc1	3.3%	-0.9%	0.178µM*	2.7%	0.708µM*	25.8%
Cc1ccc(S(=O)(=O)CCC(=O)c2ccc(F)cc2)cc1	-0.5%	3.9%	3.98µM*	-10.5%	2.82µM*	-54.3%
Cc1cc(NC(=S)N(CCN2CCOCC2)Cc2ccccc2F)ccc1Cl	-3.2%	-6.7%	10µM*	8.6%	?	-26.2%
O=C(NCC1CCCO1)NC12CC3CC(CC(C3)C1)C2 (centres undefined)	1.9%	0.6%	8.0%	6.8%	4.8%	3.9%
COc1ccc2c(Cl)c(C(N)=O)sc2c1	3.8%	?	33.5%	-3.2%	14.8%	6.0%
CCOc1ccc2nc(NC(=O)c3cnc(C)cn3)sc2c1	0.6%	-8.6%	1.78µM*	1.6%	5.62µM*	-10.6%
CCOC(=O)C1CCCN(S(=O)(=O)c2cc(C(=O)OC)n(C)c2)C1 (centres undefined)	-0.9%	?	42.4%	-18.7%	15.8µM*	-2.0%
COc1ccc2c(Cl)c(C(=O)NN)sc2c1	1.0%	-9.1%	11.2µM*	?	?	1.3%
CN(C)CCCOC(=O)c1sc2ccccc2c1Cl	0.8%	19.2%	-2.8%	1.9%	1.9%	13.4%
COc1ccccc1NS(=O)(=O)c1ccc(C)c(NC(=O)C2CCCO2)c1 (centres undefined)	-3.2%	?	nt	11.2%	nt	21.2%
CC(C)C[C@H](NC(=O)c1nc[nH]c1C(=O)NC1CCN(C(=O)OC(C)(C)C)CC1)C(=O)OCc1ccccc1	13.9%	?	-22.0%	-15.1%	?	-35.6%
CC1CCCN(S(=O)(=O)c2ccc(C(=O)Nc3nnc(C4CC4)o3)cc2)C1 (centres undefined)	-5.9%	5.9%	0.224µM*	-11.5%	1µM*	-3.8%
COCC(C)N=C1NN=C(c2cccs2)C(CC(=O)O)S1 (centres undefined)	0.9%	?	2µM*	0.5%	11.2µM*	3.3%
S=c1[nH]nc(COc2ccccc2)n1/N=C/c1ccc(Cl)cc1	-4.2%	6.5%	?	-1.3%	-15.9%	8.0%
Cc1c(C(=O)Nc2ccccn2)oc2c(Cl)cccc12	10.3%	0.5%	nt	-3.4%	nt	-17.5%
CC(=NNc1ccc2ccccc2n1)c1ccccc1O	nt	nt	nt	-9.8%	nt	-9.4%
